Bioassay records from PubChem BioAssay.
This is a sample that favours compounds with a hit; in the whole collection about 21% have one here.
Cycloheximide cs – counter-screen hit for Shiga toxin inhibitors, cycloheximide. 300,000 tested, 12% active. cell reporter, cycloheximide protein synthesis inhibition counterscreen. max response, %; in the data active = max response mostly above about 13%, no sharp cut-off; inactive = mostly below about 14%; also: read at 38.3 µM for the half of the compounds with a filed dose; 0% is about no effect
Pf growth 96h – inhibits malaria parasite growth, 96 h; P. falciparum luciferase reporter growth, 96 h; Potency, µM (doses to about 28.7 µM), without a hit: at the highest dose activity change, negative = inhibition, most hits filed as inhibitors; 320,000 tested, 6.9% active; AID 504834; also: potency is read from the fitted curve at half-maximal effect; % is scaled to controls: 0 for no effect and ±100 for the full control effect
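Infected RBCs, 2% Hct / 0.05% parasitemia final; luciferase-reporter P. falciparum; cpd 96 h, 37 C, 5% CO2; luciferase detection reagent; luminescence.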
Shiga inhibitor – inhibitors of Shiga toxin in Vero cells. 290,000 tested, 9.2% active. inhibition, % at 38.7 µM. Vero cells, Shiga toxin protein synthesis inhibition reporter; in the data active = inhibition mostly above about 28%, no sharp cut-off; inactive = mostly below about 43%; also: 0% is about no effect
HCMV inh – blocks human cytomegalovirus replication; HFF cells, HCMV-luciferase reporter, 72 h; active compounds read low; activity change, negative = inhibition, % at 57.5 µM; 410,000 tested, 4.5% active; AID 1259415; in the data active = activity change below about -60%; inconclusive = no clear call, values can overlap the other calls; inactive = above about -39%; also: % is scaled to controls: 0 for no effect and ±100 for the full control effect
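HFF cells seeded 16 h at 37C, treated with compounds, infected with luciferase-reporter HCMV at MOI 1 PFU/cell; luciferase read at 72 h post infection, normalized to buffer-only and Salinomycin controls.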
Pf growth 48h – P. falciparum growth inhibition at 48 hours (one generation) | Potency, µM (doses to about 28.7 µM), for the others: at the top dose activity change, negative = inhibition, most hits filed as inhibitors | 310,000 tested, 5.9% active | P. falciparum luciferase growth in erythrocytes, 48 h; also: potency is read from the fitted curve at half-maximal effect; % is scaled to controls: 0 for no effect and ±100 for the full control effect
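Luciferase-expressing P. falciparum in infected erythrocytes (2% hematocrit, 0.1% parasitemia final) in RPMI 1640/0.5% Albumax were exposed to compound for 48 hours at 37 C, 5% CO2; growth read as luminescence.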
HCV inh – inhibitors of hepatitis C virus infection; Huh7.5.1 HCVcc-Cre infection, luciferase reporter, 44 h; Potency, µM (doses to about 41.8 µM), without a hit: at the highest dose activity change, negative = inhibition, most hits filed as inhibitors; 340,000 tested, 3.4% active; AID 651820; also: potency is read from the fitted curve at half-maximal effect; % is scaled to controls: 0 for no effect and ±100 for the full control effect
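Whole-lifecycle infectious HCVcc-Cre system; cells 1,000/well, compound then virus (~0.5 moi) added 4 h after plating, 44 h culture. Luciferase read 15 sec following 15 min substrate incubation, room temp.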
* marks the source's active call; other numbers are inactive results; ? = inconclusive; . = no result shown; [ ] = dose if it differs, or a comment. Unless noted, calls follow the shape of the dose curve; as a rule, active = well fitted inhibition curve with a large enough effect; inconclusive = small, poorly fitted or top-dose-only effect, or another doubt; inactive = no such curve, though single readings can be large or run the other way.

SMILES	Cycloheximide cs	Pf growth 96h	Shiga inhibitor	HCMV inh	Pf growth 48h	HCV inh
O=C(C1CC1)N1CCc2cc(Br)cc(S(=O)(=O)NC3CCCCC3)c21	-2.2	?	-11.0	-15.0	4.65µM*	7.08µM*
CC(=O)Nc1ccc(OCC(O)Cn2c(CO)nc3ccccc32)cc1 (stereo unspecified)	9.7	19.6%	-0.6	-8.1	-12.9%	0.6%
COc1ccc(CC(=O)NNC(=O)COc2ccc3ccccc3c2)cc1	-1.8	1.65µM*	-10.1	?	20.0%	-3.9%
COc1ccc(CCC2=NCCN2C(CC(C)C)c2nc3ccccc3[nH]2)cc1 (stereo unspecified)	.	.	.	11.1	.	.
CC(C)(C)CC(=O)Nc1cc(S(=O)(=O)N2CCCCCC2)ccc1Cl	-4.7	-13.5%	-12.4	-27.3	-1.3%	?
C[C@H]1[C@@H](NS(=O)(=O)c2ccc(-c3ccccc3)cc2)CC[C@@]23CCCN2C(=O)CCC[C@@H]13	.	.	.	9.6	.	.
Cc1ccc(C(=O)NN2C(=O)C3C4C=CC(C4)[C@@H]3C2=O)cc1 (stereo partly specified)	11.9	81.6%	33.2	63.5	1.85µM*	5.2%
COc1ccc(CNC(=O)CCCC(=O)n2nc(C)c3ccccc32)cc1	-3.2	-15.9%	-8.6	5.9	20.3%	-20.3%
Cc1nc(C(=O)N2CCc3c([nH]c4ccccc34)C2c2ccccn2)cs1 (stereo unspecified)	5.1	-13.7%	79.9*	19.5	18.2%	?
Cc1nn(Cc2ccccc2Cl)c(C)c1NC(=O)c1ccn(C)n1	-2.8	-18.9%	-1.0	0.7	2.0%	1.8%
Cc1nn(Cc2ccccc2)c(C)c1NC(=O)c1cc(-c2ccc3c(c2)OCO3)on1	-2.5	4.3%	16.4	?	-2.6%	17.2%
COC(=O)c1scc(-c2ccc(C)cc2)c1S(=O)(=O)N1CCN(c2ccc(F)cc2)CC1	.	.	.	-27.4	.	.
Cc1c(C(=O)NCc2ccc([N+](=O)[O-])cc2)sc(=O)n1Cc1ccc2c(c1)OCO2	.	.	.	68.5	.	.
Cc1ccc(C23CC4CC(CC(C(=O)NC(C)C)(C4)C2)C3)cc1	2.0	9.28µM*	1.5	13.1	-16.7%	-19.0%
O=C(NCC(c1cccs1)N1CCOCC1)c1cccc([N+](=O)[O-])c1 (stereo unspecified)	0.5	-10.4%	-21.1	-10.2	3.9%	31.5%
COc1ccc(/C(O)=C2/C(=O)C(=O)N(CCCN3CCOCC3)C2c2ccc(Cl)cc2)cc1 (stereo unspecified)	.	.	.	11.0	.	.
Cc1ccc(CNc2ncnc3c2cnn3C2CCCCO2)cc1 (stereo unspecified)	.	.	.	-25.8	.	-20.1%
COc1cc(OC)c(C(=O)OCC(=O)Nc2ccccc2Cl)cc1OC	7.4	40.0%	-7.3	?	18.8%	-3.4%
COc1ccc(CCn2c(-c3ccc(Cl)cc3)n[nH]c2=S)cc1OC	0.7	0.0%	-8.6	-24.1	-1.1%	13.0%
COc1ccc(C#Cc2c(-c3ccccc3)n(-c3ccccc3)c3ccc(CO)cc23)cc1	.	.	.	33.7	.	?
CC(=O)c1sc(NC(=O)CCOc2ccccc2)nc1C	33.9*	40.4%	77.0*	30.9	72.6%	-5.3%
CN(CC(=O)O)c1ccc(S(=O)(=O)N2CCOCC2)cc1[N+](=O)[O-]	-2.2	94.5%	-11.1	-34.6	2.62µM*	9.7%
O=C(Nc1nccs1)c1cc(S(=O)(=O)N2CCCCC2)ccc1Cl	5.5	?	-11.7	40.6	15.2%	7.2%
COc1ccc(Nc2nc(CC(C)=O)ns2)cc1	27.4*	2.62µM*	68.3*	78.3	111.0%	2.9%
CCC(C)NC(=O)NC(=O)CSc1nnc(-c2ccccc2F)n1C1CC1 (stereo unspecified)	-3.8	-7.0%	-11.2	-15.1	-8.2%	-9.3%
SMILES	Cycloheximide cs	Pf growth 96h	Shiga inhibitor	HCMV inh	Pf growth 48h	HCV inh
COC(=O)c1sc(NC(=O)c2oc3ccccc3c2C)nc1C	28.1*	.	37.6*	138.7	74.2%	13.1%
O=C1/C(=C\c2ccccc2)CN(C(=O)CCN2CCCCC2)C/C1=C/c1ccccc1	.	.	.	-100.0*	.	?
COc1ccc(CN(Cc2ccc(OC)cc2)S(=O)(=O)c2ccc(-n3cnnn3)c(C)c2)cc1	-4.4	13.1µM*	18.4	-36.2	?	?
COc1ccc(CN(Cc2ccco2)C(=O)c2ccccc2F)cc1	.	.	.	-24.1	.	.
Cc1cc(Nc2sc(C(=O)c3ccc(F)cc3)c(N)c2C(=O)Nc2ccc(F)cc2)ccc1Cl	.	.	.	-107.5*	.	.
CN(C(=O)c1cccc(NC(=O)Cc2ccc(NC(=O)C3CCCN(C(=O)CCc4ccccc4)C3)cc2)c1)C1CC1 (stereo unspecified)	.	.	.	9.9	.	-1.5%[8.37 µM]
CCOC(=O)c1ccc(CN(Cc2ccccc2C)S(=O)(=O)c2ccc(F)c(C)c2)cc1	.	.	.	-14.2	.	.
O=c1c2ccccc2nc(SCc2cn3ccsc3n2)n1-c1ccccc1	0.4	.	-3.7	?	?	1.2%
CC(C)c1ccc(NC(=O)c2cc(S(=O)(=O)NCc3ccccc3Cl)ccc2F)cc1	.	.	.	-81.6*	.	.
CC(=O)NC(c1ccco1)c1ccc2cccnc2c1O (stereo unspecified)	-5.4	6.6%	7.0	.	10.4µM*	7.94µM*
COc1cc(N=CC2=C(O)c3ccccc3C2=O)cc(OC)c1	20.0*	-105.3%	63.9*	?	5.8%	23.8%
Fc1cccc(Cn2ccc(-c3ccc4c(c3)OCO4)n2)c1	56.7*	62.7%	99.4*	39.9	62.3%	-21.0%
CN(C(=O)c1cccc(NC(=O)Cc2ccc(NC(=O)C3CCCN(C(=O)C4CCCC4)C3)cc2)c1)C1CCCC1 (stereo unspecified)	.	.	.	-7.6	.	10µM*
COc1ccccc1N(C(=O)c1snc(C(N)=O)c1N)C(C(=O)NC1CCCC1)c1ccc(N(C)C)cc1 (stereo unspecified)	-4.9	5.1%	-1.8	4.4	13.1µM*	-18.5%
O=C(Nc1cc([N+](=O)[O-])ccc1C(=O)NCCN1CCOCC1)c1ccccc1	-1.1	-6.6%	-23.4	-25.2	2.1%	-14.3%
COc1ccc(NC(=O)c2cc3c(s2)CCC(C)C3)cc1S(=O)(=O)N1CCOCC1 (stereo unspecified)	10.2	7.38µM*	11.0	-100.0*	?	?
CCOC(=O)c1ccc(NC(=O)c2ccc3c(c2)NC(=O)c2ccccc2S3)cc1	.	.	.	15.3	.	.
O=C(c1ccc2c(c1)N(Cc1cccc(Cl)c1)C(=O)c1ccccc1S2(=O)=O)N1CCN(Cc2ccccc2)CC1	.	.	.	-67.2*	.	.
S=C(Nc1ccccc1)N1CCN(C(=S)c2ccccc2)CC1	44.4*	3.0%	71.4*	-101.7*	86.4%	4.2%
O=C(CSc1nnnn1-c1ccc(F)cc1)c1ccc(O)c(O)c1	38.0*	?	57.6	26.9	-25.1%	-6.5%
CCNC(=O)C(=O)NCC1OCCCN1S(=O)(=O)c1cccs1 (stereo unspecified)	6.4	12.5%	-2.2	4.4	-22.3%	30.9%
CC1=C(C(=O)N2CCCCCC2)CC(CC(=O)NCCN2CCOCC2)C(=O)N1CCCN1CCCC1=O (stereo unspecified)	.	.	.	-2.5	.	.
CCC(C(=O)Nc1ccccc1OC)n1c(C(=O)OC)cc2ccsc21 (stereo unspecified)	-2.2	?	3.7	27.4	11.7µM*	?
CCCCOc1ccc(N(CC(=O)NC2CCCCC2)C(=O)CCC(=O)Nc2ccccn2)cc1	-3.6	?	-1.2	15.5	11.7µM*	?
NS(=O)(=O)c1ccc(CCNc2nn3c(-c4cccc(OC(F)(F)F)c4)cnc3s2)cc1	.	.	.	-97.5*	.	.
